Test results as given in PubChem BioAssay (NCATS).
Inconclusive results are not listed. Calls of active or inactive are those of the source. Calls follow the shape of the dose curve; as a rule, active = well fitted cell-killing curve with a large enough effect; inconclusive = small, poorly fitted or top-dose-only effect, or effect the other way; inactive = flat fitted curve, though single readings scatter.

Experiments:
Assay in all cases: Primary qHTS to identify gynecologic anti-cancer compounds using libraries of approved drugs and bioactive compounds (AID 1345084); also: nearly all actives have a fitted effect of over 55% in size
C33A = details: Gynecologic cancer cell panel viability, ATPlite luminescence, 48 h; series mostly up to 57.5 µM
Method in brief: (§1)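 Cells, 1,000 per well, were allowed to settle for 16 h at 37 C before compound addition. Five concentrations were tested for 48 h, and viability was read by ATPlite luminescence after 15 min at room temperature.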

CAOV3 = details: Gynecologic cancer cell panel viability, ATPlite luminescence, 48 h; series mostly up to 57.5 µM
Method in brief: as §1

CASKI = details: Gynecologic cancer cell panel viability, ATPlite luminescence, 48 h; series mostly up to 57.5 µM
Method in brief: as §1

Es-2 = details: Gynecologic cancer cell panel viability, ATPlite luminescence, 48 h; series mostly up to 57.5 µM
Method in brief: as §1

HeLa = details: Gynecologic cancer cell panel viability, ATPlite luminescence, 48 h; series mostly up to 57.5 µM
Method in brief: as §1

Hek293T = details: Gynecologic cancer cell panel viability, ATPlite luminescence, 48 h, control line for the selectivity index; series mostly up to 57.5 µM
Method in brief: as §1

JEG-3 = details: Gynecologic cancer cell panel viability, ATPlite luminescence, 48 h; series mostly up to 57.5 µM
Method in brief: as §1

Measured: Potency

Cc1ccc(N2CCN(S(=O)(=O)N3CCCCC3)CC2)c(C)c1
inactive: C33A | CAOV3 | CASKI | Es-2 | HeLa | Hek293T | JEG-3

Cc1c(C(=O)NCc2cccnc2)nn(-c2ccc(Cl)cc2Cl)c1-c1ccc(Cl)cc1
inactive: C33A | CAOV3 | CASKI | Es-2 | HeLa | Hek293T | JEG-3

C/C=C(\C)C(=O)OC1C[C@@]2(COC(C)=O)O[C@H]2/C=C\[C@@]2(C)O[C@@H]2[C@H]2OC(=O)C(COC(C)=O)=C12 (some centres not stated)
inactive: C33A | CAOV3 | CASKI | Es-2 | HeLa | Hek293T | JEG-3

CC(C)(O)c1ccn2c(-c3ccc(F)c(-c4ccc(F)cc4C#N)c3)cnc2c1F
inactive: C33A | CAOV3 | CASKI | Es-2 | HeLa | Hek293T | JEG-3

CN(C)CC#CCCC(=O)C(O)(c1ccccc1)C1CCC1 (configuration not stated)
inactive: C33A | CAOV3 | CASKI | Es-2 | HeLa | Hek293T | JEG-3

CCC(CC)(NC(=O)C(C)C)C(=O)N[C@@H](CCCN=C(N)N)C(=O)NC1(C(=O)NC(c2ccc(F)cc2)c2ccc(F)cc2)CCCC1
inactive: C33A | CAOV3 | CASKI | Es-2 | HeLa | Hek293T | JEG-3

C[C@@H](NC(=O)c1ccc(C#Cc2cccc(F)c2)cn1)C(C)(C)O
inactive: C33A | CAOV3 | CASKI | Es-2 | HeLa | Hek293T | JEG-3

CC(C)S(=O)(=O)c1ccc2nccc(Nc3ccc4scnc4c3)c2c1
inactive: C33A | CAOV3 | CASKI | Es-2 | HeLa | Hek293T | JEG-3

O=S(=O)(Nc1cc(Cl)c(Oc2cnc3ccccc3c2)c(Cl)c1)c1ccc(Cl)cc1Cl
inactive: C33A | CAOV3 | CASKI | Es-2 | HeLa | Hek293T | JEG-3

CCC[C@@]1(CCc2ccccc2)CC(O)=C([C@H](CC)c2cccc(NS(=O)(=O)c3ccc(C(F)(F)F)cn3)c2)C(=O)O1
inactive: C33A | CAOV3 | CASKI | Es-2 | HeLa | Hek293T | JEG-3

CCOC(=O)N1CCC(CN(Cc2ccc(Cl)cc2)Cc2ccc([N+](=O)[O-])s2)C1 (configuration not stated)
inactive: C33A | CAOV3 | CASKI | Es-2 | HeLa | Hek293T | JEG-3

CC(C)(Cc1nc(-c2ccc(O)cn2)no1)C(=O)NC1=C(C(=O)O)CCCC1
inactive: C33A | CAOV3 | CASKI | Es-2 | HeLa | Hek293T | JEG-3

O=C1COC2(CCN(S(=O)(=O)c3ccc(-c4ccc5cccnc5c4)cc3)CC2)CN1C1CC1
inactive: C33A | CAOV3 | CASKI | Es-2 | HeLa | Hek293T | JEG-3

CCc1cc2c(cc1CC)CC(NCC(O)c1ccc(O)c3[nH]c(=O)ccc13)C2 (configuration not stated)
inactive: C33A | CAOV3 | CASKI | Es-2 | HeLa | Hek293T | JEG-3

CCC(CC)Nc1nc(C)c(-c2ccc(OC(F)(F)F)cc2OC)nc1OC
inactive: C33A | CAOV3 | CASKI | Es-2 | HeLa | Hek293T | JEG-3

C[C@@]12C(=O)N(c3ccc(C(=O)Nc4cccc5cccnc45)cc3)C(=O)[C@@H]1[C@@H]1C=C[C@H]2C1
inactive: C33A | CAOV3 | CASKI | Es-2 | HeLa | Hek293T | JEG-3

COc1cc(/C=N\NC(=O)c2ccc3c(c2)OCO3)ccc1OCc1ccccc1
inactive: C33A | CAOV3 | CASKI | Es-2 | HeLa | Hek293T | JEG-3

CC(OC1OCCN(Cc2n[nH]c(=O)[nH]2)C1c1ccc(F)cc1)c1cc(C(F)(F)F)cc(C(F)(F)F)c1 (configuration not stated)
inactive: C33A | CAOV3 | CASKI | Es-2 | HeLa | Hek293T | JEG-3

COc1ccccc1OCCN1CC(COc2cccc3[nH]c4ccccc4c23)OCC1=O (configuration not stated)
inactive: C33A | CAOV3 | CASKI | Es-2 | HeLa | Hek293T | JEG-3

C=CCC1=C[C@]2(OC)[C@H](C)[C@@H](c3ccc4c(c3)OCO4)O[C@]2(OC)CC1=O
inactive: C33A | CAOV3 | CASKI | Es-2 | HeLa | Hek293T | JEG-3

COc1ccc(CNCc2cccc3ccccc23)cc1
inactive: C33A | CAOV3 | CASKI | Es-2 | HeLa | Hek293T | JEG-3
